Results from PubChem BioAssay (NCATS).
Values joined by “and” are separate entries in the source; they are usually repeats but may differ in a detail not shown here. Equal entries are not always repeated. Inconclusive results are not listed. Active and inactive are the calls of the source. The call rests on the fitted dose curve; in most records, active means well fitted curve in the direction sought with a large enough effect; inconclusive means small, poorly fitted or top-dose-only effect, or another doubt; inactive means no such curve, though single readings can be large; an effect the other way counts as inactive or inconclusive.

Experiments:
[1] = molecular target: Cytochrome P450 3A7 (Homo sapiens) (UniProt P24462); experiment: Cytochrome P450 family 3 subfamily A member 7 (CYP3A7) small molecule antagonists: luciferase biochemical qHTS assay (AID 1963596); details: P450-Glo CYP3A7 enzyme luminescence, 1 h; series mostly up to 57.4 µM; further: on the % scale 0 is the no-effect control and ±100 the full control effect; nearly all actives have a fitted effect of over 40% in size
Sequence of Cytochrome P450 3A7 (Homo sapiens) (P24462 whole entry, looked up): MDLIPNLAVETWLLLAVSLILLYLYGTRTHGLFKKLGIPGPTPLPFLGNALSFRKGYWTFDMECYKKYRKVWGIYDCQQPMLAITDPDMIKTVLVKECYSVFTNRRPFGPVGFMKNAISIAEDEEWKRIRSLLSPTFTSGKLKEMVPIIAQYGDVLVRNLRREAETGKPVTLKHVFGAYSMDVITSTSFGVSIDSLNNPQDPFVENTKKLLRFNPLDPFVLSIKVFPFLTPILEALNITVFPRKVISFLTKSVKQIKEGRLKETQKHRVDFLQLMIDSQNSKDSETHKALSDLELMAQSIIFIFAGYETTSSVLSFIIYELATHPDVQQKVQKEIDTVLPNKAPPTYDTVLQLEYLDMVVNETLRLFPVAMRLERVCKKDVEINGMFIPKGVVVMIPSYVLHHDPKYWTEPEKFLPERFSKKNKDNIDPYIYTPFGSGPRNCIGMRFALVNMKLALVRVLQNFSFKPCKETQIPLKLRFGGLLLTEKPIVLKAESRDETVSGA
How it was run: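 Recombinant CYP3A7 P450-Glo luminescent assay: enzyme-proluciferin substrate mix preincubated with compound 10 min at room temperature, reaction started with NADPH regeneration system for 1 h. Luciferin detected by luminescence; ketoconazole as positive control.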

[2] = Viability qHTS for spleen associated tyrosine kinase inhibitor (SYKi) drug resistant MV4-11 cells (AID 1963824); details: SYKi-resistant MV4-11 viability, CellTiter-Glo, 72 h; series mostly up to 45 µM; further: nearly all actives have a fitted effect of over 35% in size; further: potency means the concentration at half of the fitted maximal effect
How it was run: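 SYK-inhibitor-resistant MV4-11 AML cells were seeded at 500 per well onto compound and cultured 72 hours (37 °C, 5% CO2). CellTiter-Glo was then added, and after 10 min at room temperature, luminescence gave viability.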

[3] = Cellular viability qHTS for adrenocortical cancer (ACC) cell line SW-13 (AID 1963989); details: SW-13 ACC cells viability, CellTiter-Glo, 48 h; activity (max response): hits give low values; further: nearly all actives have a fitted effect of over 65% in size; further: potency means the concentration at half of the fitted maximal effect;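 on activity (max response): cells grown in serum-free medium with ITS supplement; on the % scale 0 is the no-effect control and ±100 the full control effect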
How it was run: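 Viability was read as CellTiter-Glo luminescence after 48 h compound treatment (up to 46 uM final) of SW-13 cells grown serum-free; titration curves were fit with a four-parameter logistic model to give IC50 and efficacy.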

[4] = Cellular viability qHTS for adrenocortical cancer (ACC) cell line NCI-H295R (AID 1963990); details: CellTiter-Glo ATP luminescence, 48 h; series mostly up to 46.1 µM; further: nearly all actives have a fitted effect of over 60% in size; further: potency means the concentration at half of the fitted maximal effect
How it was run: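 CellTiter-Glo ATP luminescence, read 48 h after compound addition, measured viability of NCI-H295R adrenocortical cells grown serum-free with ITS. Final concentrations spanned up to 46 uM. Data normalized to DMSO and doxorubicin, fitted for IC50 and maximal response.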

[5] = Quantitative highthroughput screen to assess conditional lethalithy of NOMO1 cells grown in RPMI1640 with untreated serum (RPMI+s) (AID 1963876); details: NOMO1 AML cells in RPMI+serum, CellTiter-Glo viability, 48 h; series mostly up to 45.8 µM;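 further: 100% = DMSO wells and 0% = empty wells without cells; nearly all actives have a fitted effect of over 35% in size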
How it was run: (§1)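 Each medium arm—HPLM with 10% dialyzed FBS, or RPMI1640 with 5 mM glucose and 10% untreated or dialyzed FBS—was screened against an 11-point, 3-fold compound titration for 48 h at 37 °C, with CellTiter-Glo luminescence as endpoint.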

[6] = Quantitative highthroughput screen to assess conditional lethalithy of NOMO1 cells grown in RPMI1640 with dialyzed fetal bovine serum (RPMI+ds) (AID 1963877); details: NOMO1 in RPMI+dialyzed FBS viability, ATP luminescence, 48 h; series mostly up to 45.8 µM;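 further: 100% = DMSO control wells and 0% = empty wells; nearly all actives have a fitted effect of over 30% in size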
How it was run: as §1

[7] = Quantitative highthroughput screen to assess conditional lethalithy of NOMO1 cells grown in Human Plasma-Like Medium with dialyzed fetal bovine serum (HPLM+ds) (AID 1963878); details: NOMO1 AML cells in HPLM+ds, CellTiter-Glo viability, 48 h; series mostly up to 45.8 µM;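 further: 100% = DMSO wells and 0% = empty wells on each plate; nearly all actives have a fitted effect of over 35% in size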
How it was run: as §1

[8] = Quantitative highthroughput screen to assess conditional lethalithy of P12 Ichikawa cells grown in Human Plasma-Like Medium with dialyzed fetal bovine serum (HPLM+ds) (AID 1963879); details: ATP luminescence, 48 h; Potency: viability; series mostly up to 45.8 µM; further: nearly all actives have a fitted effect of over 35% in size
How it was run: as §1

[9] = Quantitative highthroughput screen to assess conditional lethalithy of P12 Ichikawa cells grown in RPMI1640 with dialyzed fetal bovine serum (RPMI+ds) (AID 1963880); details: ATP luminescence, 48 h; Potency: P12-Ichikawa viability; series mostly up to 45.8 µM
How it was run: as §1

[10] = Quantitative highthroughput screen to assess conditional lethalithy of SEM cells grown in Human Plasma-Like Medium with dialyzed fetal bovine serum (HPLM+ds) (AID 1963882); details: SEM B-ALL cells in HPLM+ds, CellTiter-Glo viability, 48 h; series mostly up to 45.8 µM; further: nearly all actives have a fitted effect of over 35% in size
How it was run: as §1

[11] = Quantitative highthroughput screen to assess conditional lethalithy of SEM cells grown in RPMI1640 with unreated serum (RPMI+s) (AID 1963883); details: SEM B-ALL cells, CellTiter-Glo viability, 48 h; series mostly up to 45.8 µM
How it was run: as §1

[12] = Quantitative highthroughput screen to assess conditional lethalithy of SEM cells grown in RPMI1640 with dialyzed fetal bovine serum (RPMI+ds) (AID 1963884); details: SEM B-ALL cells, RPMI+dialyzed FBS, CellTiter-Glo viability, 48 h; series mostly up to 45.8 µM
How it was run: as §1

[13] = Quantitative highthroughput screen to assess conditional lethalithy of P12 Ichikawa cells grown in RPMI1640 with untreated serum (RPMI+s) (AID 1963881); details: ATP luminescence, 48 h; Potency: viability; series mostly up to 45.8 µM
How it was run: as §1

CCCN(CCC)CCc1cccc2c1CC(=O)N2
inactive: Potency [1] | Potency [2] | activity (max response) [3] 8.18% | Potency [4]

C[C@@H](N)C(=O)O
inactive: Potency [1] | Potency [2] | Potency [4]

OC[C@@H](O)[C@H](O)[C@H](O)[C@@H](O)CO
inactive: Potency [1] | Potency [4]
active: Potency [2] 3.35 µM

CC1(C)Oc2ccc(C#N)cc2[C@@H](N2CCCC2=O)[C@@H]1O
inactive: Potency [1] | Potency [2] | Potency [4]

Cc1c(C(=O)N2CCOc3ccc(-c4ccc(N)nc4)cc3C2)ccc(S(C)(=O)=O)c1F
active: Potency [2] 3.26 µM | Potency [4] 8.91 µM
inactive: Potency [1]

CCN1CCN(Cc2ccc(NC(=O)c3ccc(C)c(NC(=O)c4cncc(-c5cccs5)c4)c3)cc2C(F)(F)F)CC1
active: Potency [2] 14.6 nM and 26.3 nM | Potency [3] 2 µM | Potency [4] 2.51 µM
inactive: Potency [1]

COc1ccc([C@@H]2CC(=O)c3c(O)cc(O[C@@H]4O[C@H](CO[C@@H]5O[C@@H](C)[C@H](O)[C@@H](O)[C@@H]5O)[C@@H](O)[C@H](O)[C@@H]4O)cc3O2)cc1O
inactive: Potency [1] | Potency [5] | Potency [6] | Potency [7] | Potency [8] | Potency [9] | Potency [10] | Potency [11] | Potency [12]

O=c1[nH]c(=O)n([C@H]2C[C@H](O)[C@@H](CO)O2)cc1I
active: Potency [2] 5.25 µM
inactive: Potency [1] | Potency [4]

Nc1ncn([C@@H]2O[C@H](CO)[C@@H](O)[C@H]2O)c(=O)n1
inactive: Potency [1] | Potency [4]
active: Potency [2] 1.66 µM

CC(=O)NC[C@H]1CN(c2ccc(N3CCOCC3)c(F)c2)C(=O)O1
inactive: Potency [1] | Potency [5] | Potency [6] | Potency [7] | Potency [8] | Potency [9] | Potency [13] | Potency [10] | Potency [11] | Potency [12] | activity (max response) [3] 5.63%
